Several values for one entry are separate records, joined by “and”; a condition that tells them apart may be missing. Identical values can stand only once. Records with an inconclusive call do not appear. Entries that show only a call come without a potency. Some compounds were tested as several samples or in several runs, with calls that do not always agree. Activity calls are given as the source filed them. Calls follow the shape of the dose curve; as a rule, active = well fitted inhibition curve with a large enough effect in the repeat runs; inconclusive = weak or mixed curves; inactive = no such curve, though single readings can be large or run the other way.
Target: Cytochrome P450 2C9 (Homo sapiens) (UniProt P11712)
Sequence (P11712 whole entry, looked up): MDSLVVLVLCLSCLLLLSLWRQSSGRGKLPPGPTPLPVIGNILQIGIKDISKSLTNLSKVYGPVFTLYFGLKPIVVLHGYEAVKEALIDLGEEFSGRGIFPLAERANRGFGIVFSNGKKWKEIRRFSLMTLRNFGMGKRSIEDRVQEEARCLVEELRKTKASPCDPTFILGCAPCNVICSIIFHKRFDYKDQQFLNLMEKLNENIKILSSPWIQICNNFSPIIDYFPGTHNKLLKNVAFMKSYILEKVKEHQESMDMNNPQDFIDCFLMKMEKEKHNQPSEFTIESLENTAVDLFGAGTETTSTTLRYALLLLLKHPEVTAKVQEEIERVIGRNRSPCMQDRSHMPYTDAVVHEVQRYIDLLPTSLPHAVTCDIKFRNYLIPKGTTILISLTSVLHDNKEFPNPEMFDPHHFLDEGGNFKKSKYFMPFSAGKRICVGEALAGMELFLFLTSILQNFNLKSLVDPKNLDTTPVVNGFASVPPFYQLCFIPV
Assay: Cytochrome P450 Family 2 Subfamily C Member 9 (CYP2C9) small molecule antagonists: luciferase reporter qHTS assay (AID 1671198); also: nearly all actives have a fitted effect of over 50% in size
Details: P450-Glo CYP2C9 enzyme assay, luciferin luminescence; series mostly up to 115 µM
Text: U.S. Tox21 Program National Center for Advancing Translational Sciences [NCATS] U.S. Environmental Protection Agency [EPA] National Institutes of Environmental Health Sciences [NIEHS] National Toxicology Program [NTP] U.S. Food and Drug Administration [FDA] Tox21 Assay Overview: Cytochrome P450 (CYP) enzymes are membrane-bound hemeproteins that play a key role in metabolism of drugs and xenobiotics. Evaluation of the effect of chemicals on CYP isozymes is useful to minimize the adverse drug reactions and toxicities in drug development process. Tox21 chemicals were tested for their effect on CYP enzyme activities by using P450-Glo (TM) screening systems (Promega Corporation, Madison, WI). These systems provide a luminescent method containing proluciferin substrates and are converted to luciferin products by CYP isozymes. The luciferin products formed are detected with a luciferin detection reagent, and the amount of light produced is proportional to CYP activity. P450-Glo (TM) CYP2C9 screening system (Catalog. No. V9790) was used to detect the compounds that interfere in CYP2C9 activity.
Tox21 Assay Protocol Summary: Two ul of enzyme-substrate mix was dispensed into medium binding white/solid 1536-well plates (Greiner Bio-One North America Inc., Monroe, NC) using a BioRaptr Flying Reagent Dispenser (FRD, Beckman Coulter, Brea, CA). […] The assay plates were incubated at room temperature for 10 min. Then 2 ul of NADPH regeneration solution was added to each well of the assay plates using an FRD and incubated at 37C for 1 h. The reaction was stopped by adding 4 ul of detection reagent using an FRD and after 20 min incubation at room temperature the luminescence signal was measured using a ViewLux plate reader (Perkin Elmer, Shelton, CT). Data were expressed as relative luminescence units.
Potency is read from the fitted curve at half-maximal effect.

Compound	Potency
OC[C@@H](O)[C@@H](O)[C@H](O)[C@H](O)CO	inactive and 89.4 µM (active)
CC(C)(C)CC(C)(C)c1ccc(O)c(-n2nc3ccccc3n2)c1	20.3 µM (active) and 10 µM (active) and 12.3 µM (active)
O=c1cc[nH]c(=O)[nH]1	inactive
O=C(O)CN(CC(=O)O)CC(=O)O	inactive
Cc1cccc2ccccc12	inactive
Cc1c(N(C)C)c(=O)n(-c2ccccc2)n1C	inactive
NC(=O)c1ccc([N+](=O)[O-])cc1Cl	71 µM (active) and inactive
OCCCc1ccccc1	inactive
CC(O)COc1ccccc1 (stereo not given)	inactive
CC(=O)CCC(C)C	inactive
COc1cc2c(c(OC)c1OC)-c1ccc(OC)c(=O)cc1[C@@H](NC(C)=O)CC2	inactive
CCCCCCCCCCCCCCCCCC(=O)OCC(O)CO (stereo not given)	inactive
NC(=O)N/N=C/c1ccc([N+](=O)[O-])o1	inactive
C/C=C/c1ccc(O)c(OC)c1	2.83 µM (active) and 20 µM (active) and 13.8 µM (active)
O=c1c(-c2ccc(O)cc2)coc2cc(O)cc(O)c12	55.5 µM (active) and 71 µM (active) and inactive
COC(=O)c1ccc(O)cc1	inactive
Nc1ccc(N=Nc2ccccc2)c(N)n1	20.1 µM (active) and 28.3 µM (active) and 17.4 µM (active)
CN/C(=C\[N+](=O)[O-])NCCSCc1ccc(CN(C)C)o1	inactive
CCCCOCCOCCOC(C)=O	inactive
COc1ccc(C(=O)c2ccccc2)c(O)c1	39.3 µM (active) and 35.6 µM (active) and 24.5 µM (active)

Compound	Potency
COc1ccccc1NC(=O)CC(C)=O	inactive
CCOCCO	inactive
COc1ccccc1O	inactive
C=CCOC(=O)CC(C)C	inactive
c1ccc2[nH]c(-c3cscn3)nc2c1	inactive
COC(=O)c1ccc(C=O)cc1	inactive
Cc1cccc(Nc2cc(Cl)nc(SCC(=O)O)n2)c1C	31.7 µM (active) and 29.2 µM (active) and 17.4 µM (active)
NC(=O)OCC(COC(N)=O)c1ccccc1	inactive
CC1=NN(c2ccccc2)C(=O)C1	11.3 µM (active) and 11.2 µM (active) and 17.4 µM (active)
Oc1cccc(O)c1	inactive
O=C1OC(c2ccc(O)cc2)(c2ccc(O)cc2)c2ccccc21	19.9 µM (active) and 20 µM (active) and 12.3 µM (active)
CC(C)CC(C)CC(O)CC(C)C (stereo not given)	inactive
NC(=O)N1c2ccccc2C=Cc2ccccc21	inactive
COC(=O)C1CCC(C(=O)OC)CC1 (stereo not given)	inactive
CCN1CCCC1=O	inactive
CCCCOCCOCCSC#N	inactive
CN(C)Cc1cc(CN(C)C)c(O)c(CN(C)C)c1	inactive
N[C@@H](Cc1c[nH]c2ccccc12)C(=O)O	71.1 µM (active)
COCCOCCOC	inactive
CCCCCCCC(=O)OCC(O)CO (stereo not given)	inactive

Reference: PubChem BioAssay (Tox21)
